Shown are actives, neighbours in structure and some others; about 1.3% of the full set was active somewhere.
NCOA3 inh: SRC3 coactivator transcriptional activity inhibitors, primary screen, cell-based, luminescence. Nuclear receptor coactivator 3 (Homo sapiens), Q9Y6Q9. HEK293 GAL4-SRC3 luciferase reporter. 360,000 compounds, 0.17% hits. inhibition, % at 3.6 µM;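 active = inhibition above a per-campaign cutoff, the mean of all compounds plus 3 SD, cut at about 60% in these data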;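 also: higher means less SRC3-driven luciferase light from the GAL4 reporter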
NCOA2 inhibitor: inhibition of GAL4-SRC2 driven luciferase reporter, primary screen, SRC2 inhibitor project, cell-based, luminescence; 370,000 compounds, 0.17% hits; HEK293 GAL4-SRC2 luciferase reporter; inhibition, % at 9 µM; Nuclear receptor coactivator 2 (Homo sapiens), Q15596; AID 651957, 2012;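 active = inhibition above the mean inhibition of all tested compounds plus 3 SD, set per campaign, cut at about 52% in these data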
NR5A2 inv ag: LRH-1 (NR5A2) inverse agonists, primary screen, cell-based, luminescence, HEK293T, StAR-luciferase reporter; LRH-1 transfected, 24 h; inhibition, % at 3.6 µM; 360,000 compounds, 0.13% hits; AID 602396, 2012;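 active = inhibition above the mean inhibition of all tested compounds plus 3 SD, cut at about 73% in these data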
NR2F2 inh: NR2F2 transcriptional activity inhibitors, primary screen, cell-based, luciferase reporter, HEK293T, luminescence. HEK293T NGFI-A luciferase reporter. COUP transcription factor 2 (Homo sapiens), P24468. AID 686940, 2013. inhibition, % at 8.6 µM. 370,000 compounds, 0.7% hits;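 active = inhibition above a per-plate cutoff, mean inhibition of test wells between control levels plus 3 SD, cut at about 38% in these data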;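 also: cells cotransfected with COUP-TFII expression vector driving the NGFI-A reporter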
Gli-Sufu block: Gli-Sufu pathway antagonists, primary screen, luciferase luminescence, Sufu-KO-LIGHT cells, uHTS. Sufu-KO-LIGHT fibroblasts, Gli luciferase reporter luminescence. inhibition, % at 5 µM. 340,000 compounds, 0.74% hits. AID 588413, 2011;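 active = inhibition above about 55%, limit read from the data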
SRC1 inh: SRC1 coactivator transcriptional activity inhibitors, primary screen, cell-based, luminescence. inhibition, % at 3.6 µM. 360,000 compounds, 0.12% hits. Nuclear receptor coactivator 1 (Homo sapiens), Q15788. HEK293 GAL4-SRC1 luciferase reporter;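 active = inhibition above the campaign mean plus 3 SD, with each screening campaign given its own cutoff, cut at about 60% in these data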
Target sequence (Q15788 whole entry, looked up, the tested form may be a part): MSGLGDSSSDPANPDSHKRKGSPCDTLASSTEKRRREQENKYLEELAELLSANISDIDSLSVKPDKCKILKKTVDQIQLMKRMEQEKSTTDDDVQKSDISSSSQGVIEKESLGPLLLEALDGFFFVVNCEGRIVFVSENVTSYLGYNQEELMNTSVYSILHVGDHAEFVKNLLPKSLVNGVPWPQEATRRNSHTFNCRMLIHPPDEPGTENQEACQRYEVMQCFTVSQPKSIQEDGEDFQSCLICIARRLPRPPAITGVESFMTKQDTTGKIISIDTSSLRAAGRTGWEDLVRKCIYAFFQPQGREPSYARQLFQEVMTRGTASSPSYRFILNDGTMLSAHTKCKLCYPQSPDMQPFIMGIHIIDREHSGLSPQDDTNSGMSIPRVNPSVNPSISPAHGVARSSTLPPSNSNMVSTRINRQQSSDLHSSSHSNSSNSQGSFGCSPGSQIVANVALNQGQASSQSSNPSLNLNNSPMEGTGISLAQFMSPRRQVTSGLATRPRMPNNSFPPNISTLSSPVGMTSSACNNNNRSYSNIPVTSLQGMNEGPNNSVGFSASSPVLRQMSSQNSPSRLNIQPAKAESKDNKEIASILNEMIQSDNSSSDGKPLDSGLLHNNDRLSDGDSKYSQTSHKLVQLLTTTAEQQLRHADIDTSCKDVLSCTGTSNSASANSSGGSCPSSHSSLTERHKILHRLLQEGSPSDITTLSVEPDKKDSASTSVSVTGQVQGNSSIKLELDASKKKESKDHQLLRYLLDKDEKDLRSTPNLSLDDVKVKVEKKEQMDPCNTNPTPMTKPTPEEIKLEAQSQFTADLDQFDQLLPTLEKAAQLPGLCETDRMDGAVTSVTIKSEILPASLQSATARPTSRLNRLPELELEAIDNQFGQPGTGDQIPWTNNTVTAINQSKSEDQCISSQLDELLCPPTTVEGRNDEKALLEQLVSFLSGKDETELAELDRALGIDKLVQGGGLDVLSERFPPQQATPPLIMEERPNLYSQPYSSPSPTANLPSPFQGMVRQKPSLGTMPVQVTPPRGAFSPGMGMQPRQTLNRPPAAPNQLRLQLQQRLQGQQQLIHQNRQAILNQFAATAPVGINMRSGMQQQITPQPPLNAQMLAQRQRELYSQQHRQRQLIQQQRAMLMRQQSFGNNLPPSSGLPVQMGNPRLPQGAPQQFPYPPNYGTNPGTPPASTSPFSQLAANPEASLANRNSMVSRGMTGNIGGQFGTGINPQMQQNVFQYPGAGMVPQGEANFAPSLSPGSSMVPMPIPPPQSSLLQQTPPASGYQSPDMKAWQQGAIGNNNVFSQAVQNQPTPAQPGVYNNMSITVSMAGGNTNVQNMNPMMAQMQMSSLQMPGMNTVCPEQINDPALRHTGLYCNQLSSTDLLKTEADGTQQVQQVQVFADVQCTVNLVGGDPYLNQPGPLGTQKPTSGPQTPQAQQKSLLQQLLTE
Gal4-VP16 ctr: Gal4-VP16 luciferase reporter inhibitors, counter-screen for COUP-TFII antagonist project, cell-based, luminescence, HEK293; shares compounds with NR2F2 inh; inhibition, % at 8.5 µM; 2,500 compounds, 25% hits; AID 687007, 2013; in the data active = inhibition above about 13%
NR2F2 inh conf: NR2F2 transcriptional activity inhibitors, confirmation, cell-based, luciferase reporter, HEK293, triplicate; inhibition, % at 8.5 µM; HEK293 NGFI-A luciferase reporter, luminescence; AID 687008, 2013; 2,500 compounds, 45% hits; shares compounds with NR2F2 inh;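 active = mean inhibition over three repeats above a set limit taken from the earlier primary screen, cut at about 38% in these data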
Each line names hits and unclear results; the compound was inactive in the other large screens (follow-up assays come after a bar, where shown).

COc1ccc(CC2CCN(c3ncnc4sccc34)CC2)cc1	NR2F2 inh 68 (no result: NCOA3 inh, NCOA2 inhibitor, NR5A2 inv ag, Gli-Sufu block, SRC1 inh) | Gal4-VP16 ctr inactive | NR2F2 inh conf 59
CN(C(=O)CNC(=O)c1ccccc1OCC(=O)Nc1ccc(I)cc1)c1ccccc1	none (no result: NCOA3 inh, NR5A2 inv ag, Gli-Sufu block, SRC1 inh)
Cc1cccc(NC(=O)[C@H]2CC(=O)O[C@@H]2c2ccccc2)c1C	none (no result: NCOA3 inh, NR5A2 inv ag, Gli-Sufu block, SRC1 inh)
Cc1c(C(=O)Nc2ccncc2)sc2nc(-c3ccc(F)cc3)cn12	none
CN(Cc1ccccc1)C(=O)c1ccc(NC(=O)Cc2cccc(NC(=O)C3CCCN(C(=O)CCc4ccccc4)C3)c2)cc1 (stereo unspecified)	NR2F2 inh 43.9 | Gal4-VP16 ctr inactive | NR2F2 inh conf inactive
Cc1cc2c(s1)c1cnn(Cc3c(Cl)ccc(C)c3F)c(=O)c1n2C	none (no result: NCOA3 inh, NCOA2 inhibitor, NR5A2 inv ag, Gli-Sufu block, SRC1 inh)
COc1ccc(C(=O)CSc2nnc(Cn3cnc4ccccc43)o2)cc1	NR2F2 inh 60 | Gal4-VP16 ctr inactive | NR2F2 inh conf 41
CCCCNC(=O)C1CCCN1C(=O)Nc1ccc(Cl)cc1 (stereo unspecified)	none (no result: NCOA3 inh, NR5A2 inv ag, Gli-Sufu block, SRC1 inh)
Cc1c(F)cccc1NS(=O)(=O)c1ccc2c(c1)c(=O)n(C)c(=O)n2C	none
COc1cc(-n2c(C)nc3cc(C(=O)N4CCN(C(C)=O)CC4)ccc32)cc(OC)c1OC	none (no result: NCOA3 inh, NR5A2 inv ag, Gli-Sufu block, SRC1 inh)
NC(=O)c1ncn([C@@H]2O[C@H](C(=O)N[C@H](Cc3c[nH]c4ccccc34)C(=O)N3CCN(C(=O)C4CC4)CC3)[C@@H](O)[C@H]2O)n1	none (no result: NCOA3 inh, NR5A2 inv ag, Gli-Sufu block, SRC1 inh)
CSc1ccc(CN2CCN(Cc3ccc([N+](=O)[O-])cc3)CC2)cc1	NR2F2 inh 51.3 | Gal4-VP16 ctr inactive | NR2F2 inh conf 46.1
CC(C)(C)c1ccc(-c2cn(C[C@H](Cc3ccccc3)n3c(=O)c4ccccc4n3Cc3ccco3)nn2)cc1	none (no result: NCOA3 inh, NR5A2 inv ag, Gli-Sufu block, SRC1 inh)
CCN(CC)S(=O)(=O)c1cc(NC(=O)c2ccc(-n3cncn3)c([N+](=O)[O-])c2)ccc1C	NR2F2 inh 54 | Gal4-VP16 ctr inactive | NR2F2 inh conf inactive
O=C(OCCN1C(=O)c2cccc3c(N4CCOCC4)ccc(c23)C1=O)c1ccccc1Cl	NR2F2 inh 66 | Gal4-VP16 ctr inactive | NR2F2 inh conf inactive
Cc1ccc(NC(=O)C2CCN(S(=O)(=O)c3c(C)noc3/C=C/c3ccco3)CC2)nc1	NR2F2 inh 39 | Gal4-VP16 ctr inactive | NR2F2 inh conf inactive
COc1ccc(/C=C2\SC(=O)N(CCCC(=O)Nc3cc(Cl)ccc3C(=O)O)C2=O)cc1	NCOA3 inh 83, NCOA2 inhibitor 92, NR5A2 inv ag 82, NR2F2 inh 101, Gli-Sufu block 74, SRC1 inh 78 | Gal4-VP16 ctr 89 | NR2F2 inh conf 101
COc1ccc2c(c1)CO[C@H]([C@H](O)CO)[C@H]2/C=C/c1ccccc1	none (no result: NCOA3 inh, NR5A2 inv ag, Gli-Sufu block, SRC1 inh)
CC(C)(C)c1ccc(-c2nnc(SCC3CCCCO3)n2-c2ccc(Cl)cc2)cc1 (stereo unspecified)	none (no result: NCOA3 inh, NR5A2 inv ag, Gli-Sufu block, SRC1 inh)
CCOC(=O)Cn1cc(CN2C(C(=O)OC)CN(C3CCCC3)CCS2(=O)=O)nn1 (stereo unspecified)	none (no result: NCOA3 inh, NR5A2 inv ag, Gli-Sufu block, SRC1 inh)
CC(=O)O/N=C(\N)c1cnn2c(C(F)(F)F)cc(C(F)(F)F)nc12	none
COc1ccc(-c2sc3ccc(N4CCOCC4)cc3c2C#CCO)cc1	NR2F2 inh 74 | Gal4-VP16 ctr inactive | NR2F2 inh conf 53
CC(C)(C)n1ncc2c(=O)n(CC(=O)OCc3ccccc3)cnc21	NR2F2 inh 61 | Gal4-VP16 ctr 59 | NR2F2 inh conf 80
Cn1c(=O)n(C)c2cc([N+](=O)[O-])c(N3CCN(C(=O)c4ccccc4Br)CC3)cc21	none
Cc1ccc(S(=O)(=O)N(C)C)cc1NC(=S)NC12CC3CC(CC(C3)C1)C2	none
CCOC(=O)COc1ccc(S(=O)(=O)NCc2ccco2)cc1	none
COc1cccc(N2CCN(c3ncnc4c3[nH]c3ccc(F)cc34)CC2C)c1 (stereo unspecified)	NCOA3 inh 87, NCOA2 inhibitor 81, NR5A2 inv ag 89, NR2F2 inh 91, Gli-Sufu block 91, SRC1 inh 85 | Gal4-VP16 ctr 92 | NR2F2 inh conf 108
O=C(CCl)N=c1sccn1Cc1ccccc1Cl	none
COc1cccc2sc(=NC(=O)CCS(=O)(=O)c3ccc(C)cc3)n(C)c12	none
COc1ccc(NC(=O)CCOc2cc(C)ccc2C)cc1S(=O)(=O)N1CCCCC1	NR2F2 inh 40.9 | Gal4-VP16 ctr inactive | NR2F2 inh conf inactive
C/C(C=NNC(=O)CSc1nnc(-c2ccccc2)n1-c1ccc(C)cc1)=C\c1ccco1	none (no result: NCOA3 inh, NR5A2 inv ag, Gli-Sufu block, SRC1 inh)
CCC(=O)OCCCN1C(=O)CCC12CCC(C)CC2 (stereo unspecified)	none (no result: NCOA3 inh, NR5A2 inv ag, Gli-Sufu block, SRC1 inh)
COc1ccc2c(c1)c(C(=O)CN1CCN(c3ccccc3)CC1)c(C)n2C	none (no result: NCOA3 inh, NCOA2 inhibitor, NR5A2 inv ag, NR2F2 inh, SRC1 inh)
N#CN1CCC(NS(=O)(=O)c2ccc(F)cc2)C1 (stereo unspecified)	none (no result: NCOA3 inh, NCOA2 inhibitor, NR5A2 inv ag, Gli-Sufu block, SRC1 inh)
CCN1/C(=C/c2sc(-c3ccccc3C)c[n+]2C)Sc2ccccc21	NCOA3 inh 80, NR5A2 inv ag 90, NR2F2 inh 90, Gli-Sufu block 90 | Gal4-VP16 ctr 16 | NR2F2 inh conf 86
CCC(C)(C)c1ccc(OCCCC[n+]2ccccc2)c(C(C)(C)CC)c1	NR2F2 inh 54 (no result: Gli-Sufu block) | Gal4-VP16 ctr inactive | NR2F2 inh conf inactive
Cc1ccc(NC(=O)C(C)c2cccc(C(=O)c3ccccc3)c2)cc1O (stereo unspecified)	NR2F2 inh 48 | Gal4-VP16 ctr inactive | NR2F2 inh conf inactive
CC[C@H](C(=O)Nc1ccccc1N1CCCC1)c1ccccc1	none (no result: NCOA3 inh, NR5A2 inv ag, Gli-Sufu block, SRC1 inh)
C=C1CC2(OC1=O)c1ccccc1CCc1ccccc12	NR2F2 inh 39 | Gal4-VP16 ctr 17 | NR2F2 inh conf inactive
CNc1ccccc1C(C)(C)c1cc(-c2ccc(F)cc2)no1	NR2F2 inh 45 | Gal4-VP16 ctr inactive | NR2F2 inh conf inactive
Cc1cc(C)n(-c2ccc(C(=O)Nc3ccc(S(=O)(=O)N(C)C)cc3)cc2)n1	none

Screening data: PubChem BioAssay, several laboratories
